Source: PubChem (Johns Hopkins Ion Channel Center)
KCNQ2 pot: KCNQ2 (rat) channel potentiation. O88943. CHO-K1 KCNQ2, FluxOR thallium flux fluorescence; active compounds read high. B-score at 10 µM. 310,000 compounds, 0.54% hits;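 active = fluorescence ratio B-score at least 3 SD of library B-scores, with initial fluorescence B-score within 3 of them, cut at about 5.3 in these data; same plate scores as AID 2156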;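 also: B-score of peak minus minimum over baseline fluorescence ratio after K+ and Tl+ stimulus; positive B-score means potentiation of KCNQ2 with more thallium influx and brighter signal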
Target sequence (O88943 whole entry, looked up): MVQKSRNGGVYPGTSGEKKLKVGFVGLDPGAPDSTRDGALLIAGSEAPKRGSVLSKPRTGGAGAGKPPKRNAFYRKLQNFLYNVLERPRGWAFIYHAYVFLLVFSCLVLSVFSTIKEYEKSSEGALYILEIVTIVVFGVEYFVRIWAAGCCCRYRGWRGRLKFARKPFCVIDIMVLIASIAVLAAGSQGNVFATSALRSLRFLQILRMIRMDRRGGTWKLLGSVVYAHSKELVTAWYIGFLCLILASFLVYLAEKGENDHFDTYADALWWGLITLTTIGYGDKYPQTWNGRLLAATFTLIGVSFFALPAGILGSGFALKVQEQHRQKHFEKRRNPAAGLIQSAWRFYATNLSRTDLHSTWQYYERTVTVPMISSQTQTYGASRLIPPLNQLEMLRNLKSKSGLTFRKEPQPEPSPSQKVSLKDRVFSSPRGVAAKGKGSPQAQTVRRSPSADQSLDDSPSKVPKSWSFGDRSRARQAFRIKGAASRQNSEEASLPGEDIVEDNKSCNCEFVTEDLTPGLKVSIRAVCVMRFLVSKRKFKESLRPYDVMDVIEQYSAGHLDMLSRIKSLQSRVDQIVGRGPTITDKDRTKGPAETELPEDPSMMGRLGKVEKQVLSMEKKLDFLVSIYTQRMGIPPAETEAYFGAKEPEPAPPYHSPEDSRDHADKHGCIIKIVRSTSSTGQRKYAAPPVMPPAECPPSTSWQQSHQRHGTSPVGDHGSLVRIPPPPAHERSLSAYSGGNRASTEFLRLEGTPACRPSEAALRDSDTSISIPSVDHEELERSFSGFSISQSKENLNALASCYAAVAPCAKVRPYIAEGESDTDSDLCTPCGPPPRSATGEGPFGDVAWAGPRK
KCNQ2 inh: inhibitors of rat KCNQ2 potassium channel; O88943; CHO-K1 KCNQ2, FluxOR thallium flux, 20 min; active compounds read low; B-score at 10 µM; 310,000 compounds, 1.1% hits; AID 2156;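 active = fluorescence ratio B-score at most minus 3 library SDs, with starting brightness B-score within 2 library SDs, cut at about -5.5 in these data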
Large screens that a line does not name were inactive. Shown are actives, neighbours in structure and some others; about 1.6% of the full set was active somewhere.

CCN(Cc1ccccc1)Cc1ccc(OCc2ccccc2)c(OC)c1	none (no result: KCNQ2 pot)
Cc1cccc(NC(=O)NCCN2CCN(c3ccccc3)CC2)c1C	none
Nn1c(=S)[nH]c2sc3c(c2c1=O)CCCC3	none
CCOc1ccc(C(=O)N/N=C/c2ccc(-c3ccc(S(=O)(=O)Nc4ncccn4)cc3)o2)cc1	none
Cc1cccc(C(=O)NC(=S)NNC(=O)c2cccs2)c1	KCNQ2 pot 8.2
CCc1ccc2oc(C(=O)NCC(c3ccc(OC)cc3)N3CCCCC3)c(C)c2c1 (centres undefined)	KCNQ2 inh -7.1
CC(C)Oc1ccccc1NC(=O)CSc1nccn1C	none
CC(C)(C)NC(=O)c1ccc2c(c1)N(CC(=O)N1CCCCC1)C(=O)C(C)(C)O2	none
Cc1ccccc1C(=O)NNC(=S)NC(=O)c1ccc(Cl)cc1Cl	none
CN1C=CC=C/C1=C1\SC(=S)N(N)C1=O	none (no result: KCNQ2 pot)
Cc1cccc(-c2ncc(CN3CCN(CC(C)C)C(CCO)C3)cn2)c1 (centres undefined)	none
O=[N+]([O-])c1cc(S(=O)(=O)N2CCCCC2)ccc1NCCCN1CCOCC1	none
C=CCn1c(Cc2cccs2)nnc1SCC(=O)Nc1cc(OC)cc(OC)c1	none (no result: KCNQ2 pot)
Cc1nc([N+](=O)[O-])cn1CC(O)c1ccc(F)cc1 (centres undefined)	none (no result: KCNQ2 pot)
Cc1cc2ccccn2c1C(=S)NC(=O)c1ccccc1	KCNQ2 pot 19
NC(=O)c1ccccc1NC(=O)CC12CC3CC(CC(C3)C1)C2	none
COc1ccc2[nH]c(=O)c(C(c3nnnn3C3CCCCC3)N3CCN(C)CC3)cc2c1 (centres undefined)	none (no result: KCNQ2 pot)
COc1ccc(C(=O)Nc2ccccc2N2CCN(C(=O)c3ccccc3)CC2)cc1Br	KCNQ2 inh -7.2
CCCCC(=O)Nc1ccc(N2CCN(c3ccc(F)cc3)CC2)cc1	none
CCN(CC)C(=S)NC(=O)c1ccc(OC)c(Br)c1	none
Cc1cc(C)cc(NC(=O)c2cccn2-c2ncc(C(F)(F)F)cc2Cl)c1	KCNQ2 inh -7.16
C=CCn1cnc2c(c1=O)c1nc3ccccc3nc1n2/N=C/c1cc(OC)c(OC)c(OC)c1	KCNQ2 inh -7.9
COc1ccc(-c2csc(NC(=O)c3ccccc3Br)c2C(=O)O)cc1	none
O=c1[nH]c2ccccc2cc1CN(CC1CCCO1)S(=O)(=O)c1ccccc1 (centres undefined)	none
CN(CC(=O)Nc1ccc(N2CCOCC2)cc1)C(=O)CCNC(=O)c1ccc(Br)cc1	none
O=C(CSc1nc(N2CCCCC2)nc(N2CCCCC2)n1)N1CCN(c2ccccc2)CC1	KCNQ2 pot 19
CC(C)CC(NS(=O)(=O)OCC(Cl)(Cl)Cl)c1ccccc1 (centres undefined)	none (no result: KCNQ2 pot)
CC(=O)c1cccc(NC(=O)C(OC(=O)c2ccccc2NS(=O)(=O)c2cccs2)c2ccccc2)c1 (centres undefined)	none (no result: KCNQ2 pot)
NC(=O)c1ccccc1NC(=S)NC(=O)c1ccc(Br)o1	none (no result: KCNQ2 pot)
N#Cc1c(NCCN)nc(-c2ccco2)c2c1CCCC2	none (no result: KCNQ2 pot)
COc1ccccc1CCNS(=O)(=O)CCNC(=O)c1ccccc1	none
CC(C)[C@H](NC(=O)c1ccccc1)C(=O)OCC(=O)NCCc1ccc(F)cc1	none (no result: KCNQ2 pot)
Cc1ccc(-n2nc3c(c2NC(=O)c2c(-c4ccccc4Cl)noc2C)CSC3)cc1	KCNQ2 inh -7.4
Cc1ccc(SCCNC(=S)Nc2ccccc2)cc1	none (no result: KCNQ2 pot)
O=C(O)c1c[nH]c2ccc(F)cc2c1=O	none
C=CCn1c(CSCc2ccccc2)nnc1SCC(=O)NCc1ccccc1	KCNQ2 inh -5.55
O=C(NC12CC3CC(CC(C3)C1)C2)c1ccccc1	none (no result: KCNQ2 pot)
CN(C)S(=O)(=O)c1ccc(NC(=O)CN2CCC(Cc3ccccc3)CC2)cc1	none
CC(=O)Cn1nnc2sc3c(c2c1=O)CCC(C(C)(C)C)C3 (centres undefined)	none (no result: KCNQ2 pot)
COC(=O)c1ccc2c(C)c(C(C)(C)O)[nH]c2c1	none
C=CCc1cccc(/C=N/NC(=O)c2ccccc2Br)c1O	KCNQ2 pot 9.59
CCCCNC(=O)C1(NC(=O)Nc2ccc(C)cc2)CCCCC1	none (no result: KCNQ2 pot)
CCOc1cc(N(CC)CC)ccc1/C=C(/C#N)c1nc2ccccc2[nH]1	KCNQ2 inh -8.4
COc1ccc2o/c(=N\O)c(C(=O)Nc3ccc(C)cc3)cc2c1	KCNQ2 inh -10.3
CC(C)COc1ccc(-c2nnc(-c3ccco3)o2)cc1	none
CC1CC(NC(=O)CC#N)CC(C)(C)C1 (centres undefined)	none (no result: KCNQ2 pot)
CCC1(CC)C(=O)C2=C3C1[C@H](C(=O)OC)C=C(C(=O)OC)C[C@H]3n1c(=O)n(C)c(=O)n1[C@H]2C (some centres undefined)	none
O=C(Nc1ccccc1)c1c2c(nc3ccccc13)CCCC2	KCNQ2 inh -8.2
COc1ccc(CCNC(=O)CN2CCCc3ccccc32)cc1OC	none (no result: KCNQ2 pot)
O=C(CCN1CCN(C(=O)c2ccccc2)CC1)c1ccc(Br)cc1	KCNQ2 inh -9
CCOc1ccc(OCC(O)CN2CCc3ccccc3C2)cc1 (centres undefined)	none (no result: KCNQ2 pot)
O=c1c2c(-c3cccs3)csc2ncn1/N=C/c1ccc(OC(F)F)cc1	KCNQ2 inh -7.4
CN(C(=O)c1cccc(C(F)(F)F)c1)C1CCCc2ccccc21 (centres undefined)	KCNQ2 inh -5.77
